Results on seven compounds are retold here after PubChem BioAssay (NCI).

The structures appear in SMILES notation. “And” between values parts separate entries of the source, which are not always exact repeats. Equal values may be shown once. This is part of a sample that, as a whole, favours compounds with a hit. Of some 83,000 tested, about 20% had one in any assay.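 In brief: 96-well plates, 48 h treatment, single concentration, percent growth endpoint.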 Unmarked numbers belong to inactive results. The source made the active and inactive calls. Rule for the calls: active = growth percent below 10; inactive = the rest.

What all share (experiment): NCI-60 one-dose screen, 48 h (100 = growth as untreated, 0 = no growth, -100 = all killed)
The test system of experiment [1] is NCI-H23 lung. As to conditions: 10 µM.
Experiment [2] concerns NCI-H226 lung. Conditions: 10 µM.
The subject of experiment [3] is NCI-H322M lung. As to conditions: 10 µM.
Experiment [4] deals with HOP-62 NSCLC. As to conditions: 10 µM.
Experiment [5] concerns NCI-H460 lung. Conditions: 10 µM.
Experiment [6] relates to HOP-92 NSCLC. Conditions: 10 µM.
Experiment [7] deals with NCI-H522 lung. Conditions: 10 µM.
The test system of experiment [8] is A549/ATCC NSCLC. As to conditions: 10 µM.
Experiment [9] deals with 786-0 renal. Conditions: 10 µM.
The test system of experiment [10] is COLO 205 colon. As to conditions: 10 µM.
The subject of experiment [11] is DU-145 prostate. As to conditions: 10 µM.
The test system of experiment [12] is K-562 leukemia. As to conditions: 10 µM.
The test system of experiment [13] is MALME-3M melanoma. As to conditions: 10 µM.
The subject of experiment [14] is MDA-MB-231 breast. As to conditions: 10 µM.
The subject of experiment [15] is RXF 393 renal. As to conditions: 10 µM.
The test system of experiment [16] is SF-268 CNS. As to conditions: 10 µM.
Experiment [17] relates to SF-295 CNS. Conditions: 10 µM.
The subject of experiment [18] is SF-539 CNS. Conditions: 10 µM.
Experiment [19] has as its system UACC-257 melanoma. Conditions: 10 µM.
Experiment [20] deals with M14 melanoma. As to conditions: 10 µM unless noted.

Take `O=C1c2cccc3cc([N+](=O)[O-])cc(c23)C(=O)N1CCN1CCCC1`: the growth is -21.7% (active) in experiment [1]; -62.2% (active) in experiment [2]; 23.7% in [3]; -23.3% (active) in experiment [4]; -28.8% (active) in experiment [5]; 0.989% (active) in [6]. Further, the growth is -54.1% (active) in [7]; -28.6% (active) in [8]; -18.8% (active) in experiment [9]; -13.8% (active) in experiment [10]; -30.9% (active) in [11]; -10.2% (active) in [12]. The growth is -26.4% (active) in experiment [13]; 20.6% in experiment [14]; -43% (active) in [15]; 0.438% (active) in experiment [16]; 11% in experiment [17]; -20.7% (active) in experiment [18]. Also, the growth in [19] is 3.14% (active); in experiment [20], 0.262% (active).
`COc1ccc(N)c2c1C(=O)c1ccccc1C2=O`: the growth was 99.6% in experiment [1]; 93.5% in experiment [2]; 91.1% in [3]; 111% in [4]; 98.1% in experiment [5]; 84.1% in [6]. Further, the growth in [7] was 88.6%; in [8], 96.7%; in experiment [9], 112%; in experiment [10], 111%; in [11], 112%; in experiment [12] it was 98.9%. Also, the growth in experiment [13] is 88.2%; in experiment [14], 95.5%; in experiment [15], 95.6%; in experiment [16], 104%; in experiment [17] it was 103%; in [18], 101%. In addition, the growth in experiment [19] is 106%; in experiment [20], 117%.
As for `Cn1c2nc3ccccc3c-2nc2ccccc21`, the growth in experiment [1] was 94.1% and 91.3%; in [2] it was 104%; in experiment [3] it was 99.7% and 88.7%; in experiment [4], 80.5% and 85.1%; in experiment [5], 86.9% and 86.5%; in experiment [6] it was 77.6% and 79.1%. Also, the growth in [7] is 102% and 87.8%; in [8], 96.1% and 86.3%; in [9], 96.6% and 94.4%; in experiment [10], 86.7% and 83.9%; in experiment [11], 94.4% and 95.7%; in experiment [12] it was 121% and 94.7%. Moreover, the growth is 116% and 115% in experiment [13]; 79.9% and 83.8% in [14]; 91% and 90.7% in experiment [15]; 97% and 97.7% in [16]; 96.8% and 107% in experiment [17]; 92.2% and 77.2% in experiment [18]. Besides, the growth was 108% and 94.5% in experiment [19]; 108% and 100% in [20].
For `NCc1c(O)ccc2ccccc12`, the growth in experiment [1] is 102%; in [2], 96.2%; in experiment [3] it was 96.4%; in experiment [4], 90.7%; in experiment [5], 108%; in [6], 73%. Also, the growth in experiment [7] is 95%; in [8], 94.7%; in experiment [9], 103%; in [10], 105%; in experiment [11], 109%; in experiment [12], 99.1%. The growth was 96.6% in experiment [13]; 105% in experiment [14]; 102% in experiment [15]; 97.2% in experiment [16]; 75.5% in [17]; 92.8% in experiment [18]. The figures for the growth in experiment [19] and in experiment [20] were 95.6% and 90.8%, respectively.
Turning to `COc1cccc(C(c2cc3c(cc2O)OCO3)N2CCOCC2)c1OC` (stereo not given), the growth in experiment [1] was 109%; in experiment [2], 99.6%; in [3], 101%; in experiment [4], 101%; in experiment [5], 104%; in experiment [6] it was 99.6%. Moreover, the growth in [7] is 94.8%; in experiment [8], 99.9%; in experiment [9], 101%; in experiment [10], 111%; in experiment [11] it was 109%; in experiment [12], 95.8%. Further, the growth in [13] was 99.2%; in experiment [14] it was 97.7%; in [15], 103%; in experiment [16] it was 95.8%; in [17] it was 99.7%; in experiment [18], 96.5%. Further, the growth was 98.4% in [19] and 104% in experiment [20].
For the compound `O=C(NC(=S)Nc1ccccn1)c1ccccc1`, the growth is 75.7% in [1]; 91.1% in experiment [2]; 85.5% in experiment [3]; 106% in experiment [4]; 94% in experiment [5]; 79.5% in [6]. The growth was 82.1% in experiment [7]; 101% in experiment [8]; 90.1% in experiment [9]; 101% in [10]; 96.2% in experiment [11]; 143% in experiment [12]. Further, the growth was 82.6% in [13]; 91.6% in experiment [14]; 103% in experiment [15]; 104% in experiment [16]; 104% in experiment [17]; 88.6% in [18]. Also, the results for the growth in [19] and in experiment [20] were 110% and 91.9%, respectively.
Regarding `N#C/C(=C/N1C(=O)/C(=C/c2ccc([N+](=O)[O-])cc2)SC1=S)c1nc2ccccc2s1`, the growth in [1] was 89.1%; in [2], 63.8%; in experiment [3] it was 88.1%; in experiment [4], 82.4%; in [5], 90.3%; in experiment [6] it was 66.8%. Further, the growth in experiment [7] was 78.7%; in [8] it was 91.4%; in [9], 94.8%; in experiment [10], 90.3%; in experiment [11], 104%; in experiment [12], 77.5%. Besides, the growth is 111% in [13]; 73.6% in experiment [14]; 96.8% in [15]; 95% in [16]; 86.8% in experiment [17]; 91.9% in experiment [18]. For the same compound, the results for the growth in [19] and in [20] were 96.5% and 94.6%, respectively.
